# Data: ChEMBL document CHEMBL4513216, “Probing the Open Global Health Chemical Diversity Library for Multistage-Active Starting Points for Next-Generation Antimalarials” (ACS Infect Dis, 2020)
# The campaign covered roughly 69,000 compounds. About 8,600 (12%) showed an effect of 50% or more. Many of the other results were omitted from the sample, so strong results are more common in it than they were.
# Test system: Plasmodium berghei
# Assay: Screen against P. berghei liver stage (PbLuc), transformed with Luciferase, at 10uM
# Assay type: functional, HepG2
# Details: tested at 10 uM
row,SMILES,INHIBITION
1,CC(NCc1cnc(C2CCC2)s1)c1ccccc1-n1cccn1 (configuration not stated),11.9%
2,Cc1nc(CNC(=O)NCC2(C)CCCc3ccccc32)no1 (configuration not stated),-21.9%
3,O=C(O)c1cc2c(nc1-c1ccsc1)CCN(C(=O)C1CC1)CC2,40.8%
4,Brc1ccc(CNCc2nnc3n2CCCCC3)s1,21.8%
5,Cc1cc(N2CCC(O)(C(=O)O)CC2)nc2ccccc12,32.2%
6,CC(C)C(NC(=O)NCc1cccnc1N(C)C)c1cccs1 (configuration not stated),17.5%
7,Cc1nnc(CN(CCc2ccccc2)C2CCN(C)CC2)s1,4.12%
8,Cc1ccc2c(cnn2CCC(=O)NCc2csc(C)n2)c1,23.6%
9,CNC(=O)CN([C@H]1C[C@H]2CCOC[C@H]2C1)S(=O)(=O)c1ccccc1,19.2%
10,CC(=O)NCCCNC(=O)Nc1ccccc1-n1nc(C)cc1C,9.06%
11,CCCNc1ccc(C(=O)NCCc2cccc(OC)c2)cn1,25.3%
12,O=C(NCCc1coc(-c2ccc(F)cc2)n1)NC1CC1,0.914%
13,COc1c(CNCc2nnc3n2CCCCC3)c(C)nn1C,31.6%
14,Cc1ccc(OCc2occc2C(=O)N2CCOC(C(=O)O)C2)cc1 (configuration not stated),-0.71%
15,CC(C)NC(=O)c1cccc(Oc2ccc3nncn3n2)c1,2.84%
16,CN(CC(N)=O)Cc1csc(-c2ccc(F)cc2)n1,-0.991%

row,SMILES,INHIBITION
1,CN(C)C(=O)c1ccc(C2CCCN2C(=O)c2cccc3c2OCC3)s1 (configuration not stated),81.1%
2,CCOc1ccc(NCc2cnc(N3CCN(C)CC3)nc2)cn1,-15.7%
3,CCC(CNc1ncnc2oc(C)nc12)Cc1ccccc1 (configuration not stated),59.5%
4,c1ccc(CN2CCc3c(COCc4ccncc4)cncc3C2)nc1,3.81%
5,CC(C)CC(=O)Nc1cccc(CNCc2cccs2)c1,52.1%
6,COCCNC(=O)N1CCSC2(CCCCC2)C1,52.6%
7,O=C(NCCCO)NCCc1cc(F)ccc1F,22.6%
8,CN(Cc1ccccc1)CC(C)(C)NC(=O)c1cnns1,25.3%
9,CC(C)OCCCNC(=O)CN1CCN(c2nccs2)CC1,-20.5%
10,Cc1n[nH]c(C)c1C1COCCN1c1ncnc2sccc12 (configuration not stated),71.4%
11,c1ccc(CCN2CCn3cc(Cn4cccn4)nc3C2)cc1,24.9%
12,O=C(NC1CC1)C1CN(c2nc3ccccc3s2)CCN1 (configuration not stated),65.6%
13,CCOC(=O)[C@H]1CNC[C@@H]1C(=O)OCC,0.868%
14,Cc1cnc(NCc2csc(C(C)C)n2)nc1-c1cnn(C)c1,58.5%
15,CCCS(=O)(=O)NC(C)C(=O)NCc1ccnc(N2CCCC2)c1 (configuration not stated),14.4%
16,COc1cc2c(cc1CNC(=O)C(C)n1ccnc1C(C)C)CCC2 (configuration not stated),26.5%
